The results in this text go back to PubChem BioAssay.

Molecules are shown by their SMILES. For part of these data: Results with a measured potency or affinity are listed apart. The source made the active and inactive calls.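 Rule for the calls, unless noted: active = fitted half-maximal concentration within the tested range, moderate curve steepness, significant signal drop, and little compound fluorescence or bead-linkage interference; inactive = the rest.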

The target of test [1] is Cell division control protein 42 homolog (Homo sapiens) (UniProt P60953). The test can be described thus: inhibition of fluorescent GTP binding to constitutively active Cdc42 – biochemical, multiplex bead flow cytometry, Bodipy-FL-GTP, dose response (AID 1333;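 active = fitted half-maximal concentration within the tested dose range, moderate curve steepness, a statistically real signal drop, and little compound fluorescence or tag-binding interference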).
Test [2] shares this target. Description: inhibition of fluorescent GTP binding to wildtype Cdc42 – biochemical, multiplex bead flow cytometry, Bodipy-FL-GTP, dose response (AID 1334). The conditions noted are these: bead-based flow cytometry, Bodipy-FL-GTP binding to GST-Cdc42; at 100 µM (top of the series) unless noted.
Test [3] concerns the target GTPase HRas (Homo sapiens) (UniProt P01112). The test can be described thus: Ras wt fluorescent GTP loading blockade – biochemical, wildtype, multiplex bead flow cytometry, dose response (AID 1335;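 active = fitted half-maximal concentration within 10 nM to 100 µM, steepness 0.5 to 2, significant signal drop, low assay interference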). The following applies: bead-based flow cytometry, Bodipy-GTP binding to GST-Ras; at 100 µM (top of the series) unless noted. On the technique in general: In flow cytometry, cells or beads pass a laser one at a time.

Test [4] relates to Ras-related protein Rab-7a (dog), GTP binding. Description: blockers of fluorescent GTP binding to Rab7 – biochemical, wildtype, multiplex bead flow cytometry, dose response (AID 1336; call rule not given here).
Test [5] deals with Ras-related C3 botulinum toxin substrate 1 (Homo sapiens) (UniProt P63000). The test can be described thus: inhibition of wildtype Rac1 nucleotide loading – biochemical, multiplex bead flow cytometry, dose response (AID 1340;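 active = dose curve with midpoint inside tested range, moderate steepness, plateau gap beyond fit error, low compound glow and bead-link interference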). The conditions noted are these: GST-Rac1 beads, Bodipy-FL-GTP binding; at 100 µM (top of the series) unless noted.
Test [6] has as its target GTPase HRas (Homo sapiens) (UniProt P01112). The test can be described thus: blockade of GTP loading onto mutant Ras – biochemical, activated mutant, multiplex bead flow cytometry, dose response (AID 1341;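 active = dose-response curve with midpoint inside the tested range, moderate steepness, significant amplitude and little compound fluorescence or bead-attachment interference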;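 note: GST-tagged constitutively activated Ras mutant immobilized on beads and multiplexed with other GTPases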).

Sequence of Cell division control protein 42 homolog (Homo sapiens) (P60953 whole entry, looked up): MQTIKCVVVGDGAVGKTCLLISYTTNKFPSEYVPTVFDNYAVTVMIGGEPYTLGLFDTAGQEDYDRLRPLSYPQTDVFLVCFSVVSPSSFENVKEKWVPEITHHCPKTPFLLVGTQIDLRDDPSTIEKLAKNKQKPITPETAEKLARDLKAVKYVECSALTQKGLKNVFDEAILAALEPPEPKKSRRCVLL
Sequence of GTPase HRas (Homo sapiens) (P01112 whole entry, looked up): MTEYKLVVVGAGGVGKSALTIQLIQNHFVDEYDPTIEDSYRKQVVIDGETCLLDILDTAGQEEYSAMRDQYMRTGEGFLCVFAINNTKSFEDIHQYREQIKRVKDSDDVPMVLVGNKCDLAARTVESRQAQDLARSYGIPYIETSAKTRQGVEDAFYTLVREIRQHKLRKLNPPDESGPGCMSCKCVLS

Regarding `COc1cc(/C=N/NC(=S)Nc2cccnc2)cc(OC)c1O`, the call in test [1], in test [4] and in test [6] was inactive. Also, the fluorescence, percent of control (lower = inhibition) in test [2] is 31.8%. Further, the GTP binding, percent of control in test [3] was found to be 72%. The molecule further came in with a GTP binding signal, raw median fluorescence (lower = inhibition) (MCF (arbitrary fluorescence units)) in test [5] of 163.
For `COc1cccc(OCc2ccccc2Br)c1C(=O)O`, the molecule was called inactive in test [1], in test [4] and in test [6]. Moreover, in test [2], the fluorescence, percent of control (lower = inhibition) was 51.9%. This molecule also returned a GTP binding, percent of control in test [3] of 206%. In addition, the GTP binding signal, raw median fluorescence (lower = inhibition) (MCF (arbitrary fluorescence units)) in test [5] was found to be 46.4.
As for `COc1cc2nc(=S)n(CCCN3CCOCC3)c(N)c2cc1OC`, the outcome in test [1], in test [4] and in test [6] was inactive. In addition, the fluorescence, percent of control (lower = inhibition) in test [2] came out at 38.1%. Further, the GTP binding, percent of control in test [3] worked out at 79.4%. This molecule displayed a GTP binding signal, raw median fluorescence (lower = inhibition) (MCF (arbitrary fluorescence units)) in test [5] of 151.
Consider `C=CCc1cc(/C=C/c2nc(O)c([N+](=O)[O-])c(=O)[nH]2)cc(OC)c1O`, for which the call in test [1], in test [4] and in test [6] was inactive. The fluorescence, percent of control (lower = inhibition) in test [2] is 31.5%. The same molecule came in with a GTP binding, percent of control in test [3] of 77.1%. In test [5], this molecule showed a GTP binding signal, raw median fluorescence (lower = inhibition) (MCF (arbitrary fluorescence units)) of 177.
Turning to `CCOC(=O)c1nc(Nc2ccc(C(=O)OC)cc2)c2ccccc2n1`, the molecule was called inactive in test [1], in test [4] and in test [6]. Moreover, the fluorescence, percent of control (lower = inhibition) in test [2] stood at 43.9%. Further, the GTP binding, percent of control in test [3] turned out to be 115%. Besides, the GTP binding signal, raw median fluorescence (lower = inhibition) (MCF (arbitrary fluorescence units)) in test [5] came to 128.
Turning to `CC(C)N(C(=O)Cn1cnc2cc([N+](=O)[O-])ccc2c1=O)C(C)C`, the molecule was called inactive in test [1], in test [4] and in test [6]. In test [2], the fluorescence, percent of control (lower = inhibition) is 34.2%. Also, the GTP binding, percent of control in test [3] turned out to be 76.5%. The molecule further returned a GTP binding signal, raw median fluorescence (lower = inhibition) (MCF (arbitrary fluorescence units)) in test [5] of 156.
For `CC(C)c1cc(NCc2ccccn2)n2c(nc3ccccc32)c1C#N`, the call in test [1], in test [4] and in test [6] was inactive. Also, the fluorescence, percent of control (lower = inhibition) in test [2] was 34.4%. Also, the GTP binding, percent of control in test [3] came to 77.4%. The GTP binding signal, raw median fluorescence (lower = inhibition) (MCF (arbitrary fluorescence units)) in test [5] is 178.
In the case of `COc1ccc(O)c(-c2cc(C(F)(F)C(F)F)nc(-c3ccccc3)n2)c1`, the outcome in test [1], in test [4] and in test [6] was inactive. Besides, the fluorescence, percent of control (lower = inhibition) in test [2] was found to be 106%. Further, the GTP binding, percent of control in test [3] was 177%. The molecule further came in with a GTP binding signal, raw median fluorescence (lower = inhibition) (MCF (arbitrary fluorescence units)) in test [5] of 183.
Consider `Cn1cc(C(=O)N2CCc3ccccc3C2)c(=O)c2cc(S(=O)(=O)N3CCCCC3)ccc21`, for which the outcome in test [1], in test [4] and in test [6] was inactive. Besides, the fluorescence, percent of control (lower = inhibition) in test [2] is 60.6%. Moreover, the GTP binding, percent of control in test [3] came out at 110%. Also, in test [5], the GTP binding signal, raw median fluorescence (lower = inhibition) (MCF (arbitrary fluorescence units)) was determined as 370.
In the case of `Cc1ccc(-c2csc3nc4c5ccccc5c(NCCCN(C)C)nn4c(=O)c23)cc1`, the outcome in test [1], in test [4] and in test [6] was inactive. Further, the fluorescence, percent of control (lower = inhibition) in test [2] came to 61.7%. In test [3], this molecule yielded a GTP binding, percent of control of 96.5%. In addition, the GTP binding signal, raw median fluorescence (lower = inhibition) (MCF (arbitrary fluorescence units)) in test [5] was determined as 192.
On to `COc1ccc(CCNc2nc(=S)[nH]c3cc(OC)c(OC)cc23)cc1OC`, for which the call in test [1], in test [4] and in test [6] was inactive. For the same molecule, in test [2], the fluorescence, percent of control (lower = inhibition) came to 25.9%. Also, in test [3], the GTP binding, percent of control came out at 57.9%. This molecule also showed a GTP binding signal, raw median fluorescence (lower = inhibition) (MCF (arbitrary fluorescence units)) in test [5] of 111.
Consider `CC(C)CCNC(=O)Cc1ccc(Nc2nc(=S)[nH]c3ccccc23)cc1`, for which the call in test [1], in test [4] and in test [6] was inactive. The fluorescence, percent of control (lower = inhibition) in test [2] was found to be 32.2%. In test [3], this molecule displayed a GTP binding, percent of control of 71.5%. In test [5], this molecule returned a GTP binding signal, raw median fluorescence (lower = inhibition) (MCF (arbitrary fluorescence units)) of 169.
As to `Oc1ccc(NC(=S)N=Nc2c(O)[nH]c3ccc(Br)cc23)cc1`, the result in test [1], in test [4] and in test [6] was inactive. Also, the fluorescence, percent of control (lower = inhibition) in test [2] was 33.1%. This molecule displayed a GTP binding, percent of control in test [3] of 78.4%. The GTP binding signal, raw median fluorescence (lower = inhibition) (MCF (arbitrary fluorescence units)) in test [5] worked out at 200.
As to `COCCNC(=O)c1cnn2c(C(F)F)cc(-c3ccccc3)nc12`, the molecule was classed as inactive in test [1], in test [4] and in test [6]. Besides, the fluorescence, percent of control (lower = inhibition) in test [2] amounted to 40%. The molecule further had a GTP binding, percent of control in test [3] of 85.2%. In test [5], this molecule yielded a GTP binding signal, raw median fluorescence (lower = inhibition) (MCF (arbitrary fluorescence units)) of 204.
Consider `CCn1c(=N)c(S(=O)(=O)c2ccc(C)cc2)cc2c(=O)n3ccccc3nc21`, for which the molecule was classed as inactive in test [1], in test [4] and in test [6]. The fluorescence, percent of control (lower = inhibition) in test [2] turned out to be 36.8%. This molecule also came in with a GTP binding, percent of control in test [3] of 79.5%. In test [5], this molecule came in with a GTP binding signal, raw median fluorescence (lower = inhibition) (MCF (arbitrary fluorescence units)) of 174.
